Most compounds without a hit are left out; they make up all but 19% or so of the library.
TDP1 cell noCPT: qHTS for Inhibitors of human tyrosyl-DNA phosphodiesterase 1 (TDP1): qHTS in cells in absence of CPT | DT40 Tdp1-/- hTDP1 cells, no CPT, ATP luminescence, 48 h | Potency, µM (top dose mostly 46.2 µM), actives largely listed as inhibitors | 420,000 tested, 15% active | AID 686978, 2013; also: nearly all actives have a fitted effect of over 55% in size
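Readout: luminescence from CellTiter-Glo after 30 min in the dark at RT. Cells: DT40 Tdp1-/- with stable hTDP1, 400/well. Exposure: compounds alone, ≥48 hr, 37 °C.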
TDP1 cell CPT: qHTS for Inhibitors of human tyrosyl-DNA phosphodiesterase 1 (TDP1): qHTS in cells in presence of CPT | chicken DT40 Tdp1-/-;hTDP1 cells + 20 nM CPT, ATP luminescence, 48 h | Potency, µM (series often up to 46.2 µM), actives largely listed as inhibitors | 420,000 tested, 12% active; also: nearly all actives have a fitted effect of over 55% in size
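Cell growth measured by CellTiter-Glo luminescence after a minimum 48 h, 37 C compound exposure with 20 nM CPT in Tdp1-knockout DT40 cells stably expressing hTDP1, seeded 400/well; qHTS titration format.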
VP16 counter: VP16 counterscreen qHTS for inhibitors of ROR gamma transcriptional activity; 310,000 tested, 3.5% active; Drosophila S2 Gal4-VP16 UAS-luciferase, luminescence, 20 h; Potency, µM (titrated, usually from 53.6 µM), actives largely listed as inhibitors; AID 2546, 2010;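 also: Gal4-VP16 expression switched on by copper sulfate through the metallothionein promoter; nearly all actives have a fitted effect of over 50% in size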
RORg inh: qHTS for inhibitors of ROR gamma transcriptional activity; AID 2551, 2010; 310,000 tested, 5.4% active; Nuclear receptor ROR-gamma (Mus musculus), P51450; Drosophila S2 Gal4-RORgamma UAS-luciferase reporter, 20 h; Potency, µM (series often up to 53.6 µM), most hits filed as inhibitors; also: nearly all actives have a fitted effect of over 60% in size
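Using a luciferase readout, inhibitors were identified by reduced reporter activity in Drosophila cells coexpressing a copper-inducible Gal4–ROR gamma fusion and UAS-driven Photinus luciferase, incubated 20 hr after 700 uM copper sulfate.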
TDP1 block: qHTS Assay for Inhibitors of Tyrosyl-DNA Phosphodiesterase (TDP1); recombinant TDP1, AlphaScreen DNA substrate cleavage; 350,000 tested, 0.28% active; AID 485290, 2010; Tyrosyl-DNA phosphodiesterase 1 (Homo sapiens), Q9NUW8; Potency, µM (titrated, usually from 130 µM), hits mostly inhibitors; also: nearly all actives have a fitted effect of over 40% in size
Target sequence (Q9NUW8 whole entry, looked up): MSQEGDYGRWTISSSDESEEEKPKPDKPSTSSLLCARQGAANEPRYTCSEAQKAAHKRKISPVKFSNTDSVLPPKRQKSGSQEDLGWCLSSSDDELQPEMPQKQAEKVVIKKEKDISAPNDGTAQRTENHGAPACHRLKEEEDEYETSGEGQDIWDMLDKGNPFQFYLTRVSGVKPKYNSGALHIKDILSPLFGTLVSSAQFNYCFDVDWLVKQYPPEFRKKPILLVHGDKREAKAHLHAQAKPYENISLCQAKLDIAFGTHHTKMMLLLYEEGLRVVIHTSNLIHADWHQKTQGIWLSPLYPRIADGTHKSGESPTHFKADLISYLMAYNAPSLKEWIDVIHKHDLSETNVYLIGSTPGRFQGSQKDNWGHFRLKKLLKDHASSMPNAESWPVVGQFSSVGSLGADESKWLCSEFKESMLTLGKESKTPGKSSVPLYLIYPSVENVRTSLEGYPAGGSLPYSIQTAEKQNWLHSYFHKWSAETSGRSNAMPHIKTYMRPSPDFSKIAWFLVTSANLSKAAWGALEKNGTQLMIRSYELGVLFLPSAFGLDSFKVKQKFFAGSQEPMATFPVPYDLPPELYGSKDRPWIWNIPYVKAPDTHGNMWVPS
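Steps: enzyme plus compound, 15 min RT; add biotin/phosphotyrosine-FITC oligonucleotide (15 nM final), react 5 min; add donor/acceptor beads (10 ug/ml final), 10 min; read AlphaScreen. Tdp1 at 1 nM final.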
Each line names hits and unclear results; the compound was inactive in the other large screens. Calls follow the shape of the dose curve; as a rule, active = well fitted curve in the direction sought with a large enough effect; inconclusive = small, poorly fitted or top-dose-only effect, or another doubt; inactive = no such curve, though single readings can be large; an effect the other way counts as inactive or inconclusive.

Cc1nc2ccc(NC(=O)c3ccc(Br)o3)cc2s1	TDP1 cell noCPT inconclusive, RORg inh inconclusive
COc1ccc(-c2ccc(CCC(=O)O)n2CC(=O)Nc2cccc(OC)c2)cc1	none
O=C(CN1CCCc2ccccc21)N1CCc2ccccc21	TDP1 cell noCPT inconclusive, TDP1 cell CPT 16.4µM, RORg inh inconclusive
O=C(CN1CCOCC1)NCc1ccc(F)cc1	none (no result: TDP1 block)
Cn1c(Cn2c(=O)sc3ccccc32)nnc1SCc1cccc(F)c1	TDP1 cell noCPT inconclusive
CCn1c2ccccc2c2c3ncc4cccn4c3ccc21	TDP1 cell noCPT 6.5µM, TDP1 cell CPT 4.1µM, TDP1 block inconclusive
O=C(Nc1ccccc1C(=O)OCC(=O)c1c[nH]c2ccccc12)c1ccco1	TDP1 cell noCPT inconclusive, TDP1 cell CPT 8.2µM
COc1ccc2c(c1)OC(O)(C(F)F)CC2=O (stereo not given)	none
COC(=O)C1CCN(C(=O)c2oc3c(Cl)cc(C)cc3c2C)CC1	TDP1 cell noCPT 21µM, TDP1 cell CPT inconclusive
CCOC(=O)c1[nH]c2c(c1Cc1ccccc1)C(=O)CC(c1ccc(OC)cc1)C2 (stereo not given)	TDP1 cell noCPT 20.6µM, TDP1 cell CPT 20.6µM (no result: VP16 counter, RORg inh)
Cc1cccc(NC(=S)NNC(=O)CCn2cc(C)cn2)c1	VP16 counter 1µM, RORg inh 0.11µM
CCn1ccnc1CN(C)Cc1nc(Cc2cccc(C(F)(F)F)c2)no1	VP16 counter inconclusive, RORg inh 18µM
Cc1cccc(OCC(=O)N(Cc2ccco2)c2c(N)n(Cc3ccccc3)c(=O)[nH]c2=O)c1	none (no result: VP16 counter, RORg inh)
CCOc1cc(/C=N/NC(=O)c2ccc3c(c2)OCCO3)cc(Br)c1O	RORg inh inconclusive
OC[C@@H]1CN(Cc2ccc(Cl)cc2)C[C@H](n2cnc3c(NC4CCCC4)ncnc32)O1	TDP1 cell noCPT inconclusive, TDP1 cell CPT 20.6µM (no result: VP16 counter, RORg inh, TDP1 block)
Cc1cc(C)c2c(n1)sc1c(N3CCN(C)CC3)ncnc12	TDP1 cell noCPT 13µM, TDP1 cell CPT inconclusive (no result: TDP1 block)
CC(=O)Oc1ccc2nc(/C=C/c3ccccc3)oc(=O)c2c1	VP16 counter inconclusive, RORg inh 6.31µM (no result: TDP1 block)
C=CCN1C(=O)C(O)(CC(=O)c2ccccc2)c2ccccc21 (stereo not given)	TDP1 cell noCPT 18µM, TDP1 cell CPT inconclusive
Cc1nc2ccccc2n1CC(O)COc1ccccc1Cl (stereo not given)	TDP1 cell noCPT 9.2µM, TDP1 cell CPT 18.4µM, VP16 counter 17.8µM, RORg inh inconclusive
CCCN(C(=O)c1cc(S(=O)(=O)N2CCc3ccccc32)cn1C)c1ccc(OCC)cc1	TDP1 cell noCPT 20.6µM, TDP1 cell CPT inconclusive (no result: VP16 counter, RORg inh)
O=C(CNC(=O)c1ccccc1Br)N/N=C/c1cc(Br)ccc1O	TDP1 cell noCPT 5.8µM, TDP1 cell CPT 8.2µM, VP16 counter 5.01µM, RORg inh 2.24µM
NS(=O)(=O)c1ccc(CCNC(=O)c2cc(S(=O)(=O)N3CCCCC3)ccc2Cl)cc1	none (no result: VP16 counter, RORg inh, TDP1 block)
CC(C)(C)c1cc(NC(=O)COC(=O)c2ccc3c(=O)n4c(nc3c2)CCC4)n(-c2ccccc2)n1	none
Cc1cc(Br)c(OCc2ccc(C(=O)N/N=C3\CC(=O)CC(C)(C)C3)cc2)c(Br)c1	TDP1 cell noCPT inconclusive, TDP1 cell CPT inconclusive
CCCNC(=O)COC(=O)c1[nH]c(C)c(C(=O)OCC)c1C	RORg inh inconclusive
Oc1ccc(Nc2nc(-c3cccnc3)cs2)cc1	TDP1 cell noCPT 23.1µM, TDP1 cell CPT 20.6µM (no result: TDP1 block)
CC1=NN(c2ccc(Cl)cc2)C(=O)/C1=C\c1cccn1-c1ccc(S(N)(=O)=O)cc1	TDP1 cell noCPT 15µM, TDP1 cell CPT inconclusive, VP16 counter inconclusive, RORg inh inconclusive
Cc1ccc(S(=O)(=O)N/N=C/c2cc(Br)c(C)o2)cc1	TDP1 cell noCPT inconclusive, TDP1 cell CPT 16µM

From PubChem
